# The full list was thinned out, with the strongest signals kept by preference.
# Assays:
# Test in all cases: glycan array binding signal (z-score within array); higher = stronger binding
# Settings in all cases: glycan notation: IUPAC condensed, linker removed
# [1] = target: Fuc(a1-2)Gal
# Method in brief: (§1)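 From the Consortium for Functional Glycomics database, 3228 arrays were curated, keeping only those whose protein sequence was available. Binding is given as a within-array Z-score averaged across arrays sharing a protein sequence and across linkers. Negative Z-scores can be read as non-binding.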
# [2] = target: Fuc(a1-2)Gal(b1-4)GlcNAc(b1-2)Man(a1-3)[Fuc(a1-2)Gal(b1-4)GlcNAc(b1-2)Man(a1-6)]Man(b1-4)GlcNAc(b1-4)GlcNAc
# Method in brief: as §1
# [3] = target: Fuc(a1-2)Gal(b1-4)GlcNAc(b1-6)GalNAc
# Method in brief: as §1
# [4] = target: Fuc(a1-2)Gal(b1-4)[Fuc(a1-3)]GlcNAc(b1-3)[Neu5Ac(a2-6)Gal(b1-4)GlcNAc(b1-6)]Gal(b1-4)Glc
# Method in brief: as §1
# [5] = target: Fuc(a1-2)[Gal(a1-3)]Gal
# Method in brief: as §1
# [6] = target: Fuc(a1-2)[Gal(a1-3)]Gal(b1-4)GlcNAc(b1-2)Man(a1-3)[Fuc(a1-2)[Gal(a1-3)]Gal(b1-4)GlcNAc(b1-2)Man(a1-6)]Man(b1-4)GlcNAc(b1-4)[Fuc(a1-6)]GlcNAc
# Method in brief: as §1
# [7] = target: Fuc(a1-2)[GalNAc(a1-3)]Gal(b1-3)GalNAc(b1-3)Gal(a1-4)Gal(b1-4)Glc
# Method in brief: as §1
# [8] = target: Fuc(a1-2)[GalNAc(a1-3)]Gal(b1-3)GlcNAc(b1-2)Man(a1-3)[Fuc(a1-2)[GalNAc(a1-3)]Gal(b1-3)GlcNAc(b1-2)Man(a1-6)]Man(b1-4)GlcNAc(b1-4)[Fuc(a1-6)]GlcNAc
# Method in brief: as §1
# [9] = target: Fuc(a1-2)[GalNAc(a1-3)]Gal(b1-4)GlcNAc(b1-2)Man(a1-3)[Fuc(a1-2)[GalNAc(a1-3)]Gal(b1-4)GlcNAc(b1-2)Man(a1-6)]Man(b1-4)GlcNAc(b1-4)GlcNAc
# Method in brief: as §1
# [10] = target: Fuc(a1-3)[Gal(b1-4)]Glc6S
# Method in brief: as §1
# [11] = target: Fuc(a1-3)[Gal3S(b1-4)]GlcNAc6S
# Method in brief: as §1
# [12] = target: Gal(a1-3)Gal(b1-3)GlcNAc(b1-3)GalNAc
# Method in brief: as §1
# [13] = target: Gal(a1-3)Gal(b1-3)[Fuc(a1-4)]GlcNAc(b1-2)Man(a1-3)[Gal(a1-3)Gal(b1-3)[Fuc(a1-4)]GlcNAc(b1-2)Man(a1-6)]Man(b1-4)GlcNAc(b1-4)GlcNAc
# Method in brief: as §1
# [14] = target: Gal(a1-3)Gal(b1-4)Glc
# Method in brief: as §1
# [15] = target: Gal(a1-3)Gal(b1-4)GlcNAc(b1-3)GalNAc
# Method in brief: as §1
# [16] = target: Gal(a1-3)Gal(b1-4)[Fuc(a1-3)]GlcNAc
# Method in brief: as §1
# [17] = target: Gal(a1-4)Gal(b1-4)Glc
# Method in brief: as §1
# [18] = target: Gal(a1-4)Gal(b1-4)GlcNAc(b1-2)Man(a1-3)[Gal(a1-4)Gal(b1-4)GlcNAc(b1-2)Man(a1-6)]Man(b1-4)GlcNAc(b1-4)GlcNAc
# Method in brief: as §1
# [19] = target: Gal(a1-4)Gal(b1-4)GlcNAc(b1-3)Gal(b1-4)Glc
# Method in brief: as §1
# [20] = target: Gal(b1-3)Gal(b1-4)GlcNAc
# Method in brief: as §1
# [21] = target: Gal(b1-3)GalNAc
# Method in brief: as §1
# [22] = target: Gal(b1-3)GlcNAc(b1-3)Gal(b1-4)GlcNAc(b1-2)Man(a1-3)[Gal(b1-3)GlcNAc(b1-3)Gal(b1-4)GlcNAc(b1-2)Man(a1-6)]Man(b1-4)GlcNAc(b1-4)GlcNAc
# Method in brief: as §1
# [23] = target: Gal(b1-3)GlcNAc6S
# Method in brief: as §1
# [24] = target: Gal(b1-3)[Fuc(a1-4)]GlcNAc(b1-2)Man
# Method in brief: as §1
# [25] = target: Gal(b1-4)Glc6S
# Method in brief: as §1
# [26] = target: Gal(b1-4)GlcNAc
# Method in brief: as §1
# [27] = target: Gal(b1-4)GlcNAc(b1-2)[Gal(b1-4)GlcNAc(b1-6)]Man(a1-6)[Gal(b1-4)GlcNAc(b1-2)Man(a1-3)]Man(b1-4)GlcNAc(b1-4)GlcNAc
# Method in brief: as §1
# [28] = target: Gal(b1-4)GlcNAc(b1-3)Gal(b1-4)GlcNAc(b1-2)Man(a1-3)[Gal(b1-4)GlcNAc(b1-3)Gal(b1-4)GlcNAc(b1-2)Man(a1-6)]Man(b1-4)GlcNAc(b1-4)[Fuc(a1-6)]GlcNAc
# Method in brief: as §1
# [29] = target: Gal(b1-4)GlcNAc(b1-3)Gal(b1-4)GlcNAc(b1-3)Gal(b1-4)GlcNAc(b1-3)Gal(b1-4)GlcNAc(b1-3)Gal(b1-4)GlcNAc(b1-3)Gal(b1-4)GlcNAc(b1-2)Man(a1-3)[Gal(b1-4)GlcNAc(b1-3)Gal(b1-4)GlcNAc(b1-3)Gal(b1-4)GlcNAc(b1-3)Gal(b1-4)GlcNAc(b1-3)Gal(b1-4)GlcNAc(b1-3)Gal(b1-4)GlcNAc(b1-2)Man(a1-6)]Man(b1-4)GlcNAc(b1-4)GlcNAc
# Method in brief: as §1
# [30] = target: Gal(b1-4)GlcNAc(b1-3)[Gal(b1-4)GlcNAc(b1-6)]Gal(b1-4)GlcNAc
# Method in brief: as §1
# [31] = target: Gal3S(b1-3)[Fuc(a1-4)]GlcNAc
# Method in brief: as §1
binder,measurement,setting,value
Mincle (Bos taurus) (protein) MNSSTSPASQTERRCFSFQLFSWAIAGTSILLLSACFITRCVVTYSIFQLCDEKKFQPPGDSMELSCYNDGSGSVKNCCPLKWFHFQSSCYLFSPDTMSWRASLKNCSSMGAHLVVINTQEEQEFLYYTKPRKKEFYIGLTDQVTEGQWQWVDGTPFTKSLSFWDAGEPNNLVIVEDCATIRDSSNPRQNWNDVPCFFNMFRVCEMPERKI,glycan array binding signal (z-score),[1],3.49
same,glycan array binding signal (z-score),[2],1.4
same,glycan array binding signal (z-score),[3],-0.168
same,glycan array binding signal (z-score),[4],-0.411
same,glycan array binding signal (z-score),[5],-0.737
same,glycan array binding signal (z-score),[6],-0.601
same,glycan array binding signal (z-score),[7],-0.374
same,glycan array binding signal (z-score),[8],0.364
same,glycan array binding signal (z-score),[9],0.419
same,glycan array binding signal (z-score),[10],-0.342
same,glycan array binding signal (z-score),[11],-0.116
same,glycan array binding signal (z-score),[12],0.019
same,glycan array binding signal (z-score),[13],1.26
same,glycan array binding signal (z-score),[14],0.058
same,glycan array binding signal (z-score),[15],-0.713
same,glycan array binding signal (z-score),[16],-0.559
same,glycan array binding signal (z-score),[17],-0.565
same,glycan array binding signal (z-score),[18],0.919
same,glycan array binding signal (z-score),[19],-0.763
same,glycan array binding signal (z-score),[20],-0.462
same,glycan array binding signal (z-score),[21],-0.37
same,glycan array binding signal (z-score),[22],0.271
same,glycan array binding signal (z-score),[23],-0.773
same,glycan array binding signal (z-score),[24],1.34
same,glycan array binding signal (z-score),[25],0.6
same,glycan array binding signal (z-score),[26],-0.249
same,glycan array binding signal (z-score),[27],-0.55
same,glycan array binding signal (z-score),[28],1.11
same,glycan array binding signal (z-score),[29],0.667
same,glycan array binding signal (z-score),[30],-1.01
same,glycan array binding signal (z-score),[31],3.35
